# From PubChem
# IL1B secr inh = qHTS for Inhibitors of Inflammasome Signaling: IL-1-beta AlphaLISA Primary Screen; THP-1 LPS/ATP IL-1B secretion, AlphaLISA, 16 h; stronger effect = lower value; activity change, % at 57.5 µM; 360,000 tested, 4.7% active; in the data active means activity change below about -50%; inconclusive means mostly about -30% to -49%
#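 Secreted IL-1B measured by AlphaLISA bead assay after 16 h compound exposure of THP-1 cells; compounds (final up to 57.5 uM) added 1 h before LPS (250 ng/mL) and ATP (1.25 mM) stimulation; lower signal means less secretion.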
# ALOX12 inh = Primary qHTS assay for inhibitors of human arachidonate 12S-lipoxygenase (ALOX12): Round 2 | Potency, µM (series often up to 108 µM), without a hit: at the highest dose activity change, negative = inhibition, hits mostly inhibitors | AID 1671190, 2021 | Polyunsaturated fatty acid lipoxygenase ALOX12 (Homo sapiens), P18054 | purified 12hLO, xylenol orange hydroperoxide absorbance | 580,000 tested, 1.1% active; further: potency means the concentration at half of the fitted maximal effect
# Target sequence (P18054 whole entry, looked up): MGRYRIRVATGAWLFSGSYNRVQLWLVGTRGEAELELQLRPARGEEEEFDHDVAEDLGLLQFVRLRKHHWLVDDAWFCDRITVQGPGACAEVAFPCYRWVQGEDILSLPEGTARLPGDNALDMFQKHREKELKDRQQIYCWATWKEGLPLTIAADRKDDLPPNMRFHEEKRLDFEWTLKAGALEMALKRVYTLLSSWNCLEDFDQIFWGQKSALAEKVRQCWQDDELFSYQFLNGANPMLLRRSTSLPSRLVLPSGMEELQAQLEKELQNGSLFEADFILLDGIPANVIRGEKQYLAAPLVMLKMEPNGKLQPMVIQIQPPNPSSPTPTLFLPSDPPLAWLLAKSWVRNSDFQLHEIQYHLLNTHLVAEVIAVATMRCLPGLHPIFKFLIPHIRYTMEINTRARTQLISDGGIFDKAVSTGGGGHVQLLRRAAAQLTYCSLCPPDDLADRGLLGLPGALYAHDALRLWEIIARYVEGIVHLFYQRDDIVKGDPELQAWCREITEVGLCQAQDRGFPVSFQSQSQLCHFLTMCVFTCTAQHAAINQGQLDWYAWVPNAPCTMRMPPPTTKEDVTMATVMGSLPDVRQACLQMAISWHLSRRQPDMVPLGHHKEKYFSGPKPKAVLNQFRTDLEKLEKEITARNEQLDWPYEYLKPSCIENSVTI
#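 Hydroperoxide product was detected by ferrous iron/xylenol orange as the 573 to 405 nm absorbance ratio. Arachidonic acid at 40 uM (final) was turned over for 30 min at room temperature by 150 nM human 12hLO, pH 7.0 Hepes buffer, after 15 min compound preincubation.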
# HT1080NT lethal = qHTS for induction of synthetic lethality in tumor cells producing 2HG: qHTS for the HT-1080-NT fibrosarcoma cell line. HT-1080-NT fibrosarcoma viability, CellTiter-Glo ATP luminescence, 48 h. 360,000 tested, 1.6% active. AID 686970, 2013. Potency, µM (top dose mostly 46.1 µM), for inactives: top-dose activity, negative = less viability, most hits filed as cytotoxic;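 further: NT is the 2HG producing partner of a matched IDH1 knockdown line; potency means the concentration at half of the fitted maximal effect; 0% = DMSO-treated cells and -100% = media-only wells without cells; nearly all actives have a fitted effect of over 55% in size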
#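 Viability by CellTiter-Glo luminescence after 48 h compound exposure at 37C of HT-1080-NT cells (750/well, RPMI, 5% FBS). % activity scaled between DMSO wells and medium-only wells, then curve-fitted and categorized by curve class.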
# TDP1 cell CPT = qHTS for Inhibitors of human tyrosyl-DNA phosphodiesterase 1 (TDP1): qHTS in cells in presence of CPT; chicken DT40 Tdp1-/-;hTDP1 cells + 20 nM CPT, ATP luminescence, 48 h; Potency, µM (series often up to 46.2 µM), without a hit: at the highest dose activity change, negative = growth inhibition, hits mostly inhibitors; 420,000 tested, 12% active; further: potency means the concentration at half of the fitted maximal effect; nearly all actives have a fitted effect of over 55% in size
#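 Chicken DT40 Tdp1-/- cells stably complemented with human TDP1 were seeded at 400 cells/well in medium containing 20 nM camptothecin, exposed to pin-transferred compounds, and grown at 37 °C for at least 48 hr. Viability was read as ATP luminescence.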
# DT40 TDP1 no CPT = qHTS for Inhibitors of human tyrosyl-DNA phosphodiesterase 1 (TDP1): qHTS in cells in absence of CPT; DT40 Tdp1-/- hTDP1 cells, no CPT, ATP luminescence, 48 h; Potency, µM (series often up to 46.2 µM), without a hit: at the top dose activity change, negative = growth inhibition, most hits filed as inhibitors; 420,000 tested, 15% active; AID 686978, 2013; further: potency means the concentration at half of the fitted maximal effect; nearly all actives have a fitted effect of over 55% in size
#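 Chicken DT40 Tdp1-/- cells stably complemented with human TDP1 were seeded at 400 cells/well with DMSO in place of 20 nM camptothecin. After compound pinning, cells grew at least 48 hr at 37 °C; viability read by CellTiter-Glo luminescence.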
# HT1080 IDH1KD tx = qHTS for induction of synthetic lethality in tumor cells producing 2HG: qHTS for the HT-1080-IDH1KD cell line; HT-1080 IDH1 knockdown viability, ATP luminescence, 48 h; Potency, µM (doses to about 46.1 µM), for inactives: at the highest dose activity, negative = toxicity, most hits filed as cytotoxic; 360,000 tested, 2% active; AID 686971, 2013;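 further: potency means the concentration at half of the fitted maximal effect; 0% = DMSO wells and -100% = cell-free medium wells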
#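 After a 2 h attachment period, IDH1KD HT-1080 cells took pin-transferred compound for 48 h at 37 °C; ATP-based luminescence after 10 min room-temperature reagent incubation reported viability.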
# An asterisk follows results filed as active; ? = inconclusive; . = no result given; [ ] = remark or other dose. The entries come from a sample that favours hits as a whole. Unless noted, the call rests on the fitted dose curve; in most records, active means well fitted curve in the direction sought with a large enough effect; inconclusive means small, poorly fitted or top-dose-only effect, or another doubt; inactive means no such curve, though single readings can be large; an effect the other way counts as inactive or inconclusive. Unless noted, on the % scale 0 is the no-effect control and ±100 the full control effect.
SMILES,IL1B secr inh,ALOX12 inh,HT1080NT lethal,TDP1 cell CPT,DT40 TDP1 no CPT,HT1080 IDH1KD tx
Oc1cc(-c2cccs2)cc2c1OCCN(Cc1cn[nH]c1-c1ccc(Cl)cc1)C2,.,-4.3%,.,18.4µM*,?,.
O=C(COc1ccc(F)cc1)N1CCN(c2cc(C(F)(F)F)ncn2)CC1,.,9.2%,.,.,.,.
O=C(c1ccc(Br)cc1)c1cc([N+](=O)[O-])ccc1N1CCOCC1,39.1,-24.3%,5.17µM*,0.82µM*,1.46µM*,5.8µM*
O=C(c1cccc(F)c1)N1CCN(c2nnc3ccc(Cl)cn23)CC1,.,42.7%,.,.,.,.
O=C(NCCc1ccccc1)c1ccc(Cn2c(SCc3cccc(F)c3)nc3cccnc32)cc1,.,-10.1%,.,7.31µM*,14.6µM*,.
CCCc1nnc(C[C@@H]2C[C@@H](C(C)C)[C@H](CN3CCN(C(C)=O)CC3)C=C2C)o1,.,12.5%[176 µM],.,.,.,.
Cc1cccc(C2=NC(C(F)(F)F)(C(F)(F)F)c3c(n(-c4ccc(F)cc4)c(=O)[nH]c3=O)N2)c1,3.3,-2.6%,-4.4%,20.6µM*,16.4µM*,-1.4%
COc1cccc(N2CCN(C(=O)c3cc4c(=O)n(Cc5ccco5)ccc4nc3C)CC2)c1,.,-25.3%,.,16.4µM*,16.4µM*,.
Clc1ccc(-c2nnc3n2CCN(Cc2ccccc2)C3)cc1,.,-1.8%[6.33 µM],.,.,.,.
COc1ccc2[nH]c(C)c(CCNc3ccc(C(F)(F)F)cc3[N+](=O)[O-])c2c1,?,-5.1%,-4.6%,?,29.1µM*,-4.5%
CCCCCCc1ccc(C(=O)Oc2ccc(C#N)cc2)cc1,.,-5.1%,.,.,.,.
O=C(N/N=C/c1ccc(-c2ccccc2[N+](=O)[O-])o1)[C@H]1C[C@@H]1c1ccccc1,4.5,17.2%,6.0%,16.4µM*,?,2.8%
CC(C)c1ccc(C(=O)N2CCOCC2c2cc(C(=O)Nc3ccccc3)no2)cc1 (stereo not given),-14.9,0.1%,7.8%,?,?,-4.1%
CCC(=O)Nc1ccc(S(=O)(=O)NCc2cccn2Cc2cccc(C)c2)cc1,.,-28.5%,.,20.6µM*,23.1µM*,.
CN(C)c1ccc(C(=O)N2CCC(Cc3ccccc3)CC2)cc1,.,29.3%,.,.,.,.
CC(CCO)Nc1nc2c(c(=O)n(C)c(=O)n2C)n1Cc1ccc(F)cc1 (stereo not given),.,13.7%,.,.,.,.
CC1CCC(NC(=O)c2cc(Sc3ccc(F)cc3)nc3ccccc23)CC1 (stereo not given),.,-19.0%,.,.,.,.
COc1ccc(/C=C(/C(=O)NCc2ccccc2)c2ccccc2)cc1,-7.7,-14.9%,-0.5%,?,20.6µM*,1.2%
COc1ccc(CNC(=O)C2Cc3c(-c4ccc5c(c4)OCO5)ccnc3O2)cc1OC (stereo not given),-4.6,-2.8%,?,18.4µM*,11.6µM*,?
Cc1cccc(C(=O)N/N=C/c2ccc3c(c2)OCO3)n1,-0.6,0.0%,-1.3%,-1.8%,-12.9%,-1.8%
Cc1ccc[n+](CC(=O)Nc2cc(C(F)(F)F)ccc2Cl)c1,-11.4,10.3%,-13.4%,-5.3%,-5.5%,2.5%[9.24 µM]
O=C(Nc1nnc(CCc2ccccc2)s1)c1cc(=O)[nH]c2ccccc12,.,-13.2%,.,.,.,.
COc1cccc2cc(-c3ccc(OCC(=O)NCCN4CCOCC4)cc3)c(=O)oc12,.,-5.9%,.,.,.,.
CCC/C=C/c1ccc(CN2C(CC(C)C)C(=O)N(Cc3cn(CCC4OCCCO4)nn3)CCS2(=O)=O)cc1 (stereo not given),?,?,-16.8%,?,23.1µM*,?
Cc1cccc(C)c1NC(=S)NC(=O)c1ccc(Br)o1,13.7,44.7µM*,-9.5%,?,?,-7.9%
SMILES,IL1B secr inh,ALOX12 inh,HT1080NT lethal,TDP1 cell CPT,DT40 TDP1 no CPT,HT1080 IDH1KD tx
CCOc1cc(C(=O)NC)cc(Br)c1OC,17.2,-17.7%,11.4%,19.8%,-10.5%,-7.8%
COc1ccc(NC(=O)[C@@H]2CCCN2C(=O)[C@@H]2Cc3ccccc3CN2C(=O)OC(C)(C)C)cc1,-2.0,-1.4%,-18.8%,-21.8%,23.1µM*,?
COc1ccccc1N1CCN(CC(O)COc2ccc(C)c(C)c2)CC1 (stereo not given),-11.0,0.0%,-7.6%,?,-22.2%,-6.7%
O=C(COc1ccccc1C(=O)N/N=C\c1ccc(O)c(O)c1)N/N=C/c1ccc(O)c(O)c1,6.1,.,-1.7%,16.4µM*,?,-23.6%
C[C@H](c1ccccc1)N1C[C@@H](COCc2ccccc2)Oc2cc(N3CC[C@H](O)C3)ccc2S1(=O)=O,-0.9,-3.5%,?,?,16.4µM*,?
CCCCOc1ccc(C(C)NC(=O)c2cccc(Nc3nc4ccccc4n4nnnc34)c2)cc1 (stereo not given),.,-16.7%,.,5.17µM*,5.8µM*,.
Cc1ccc(NC(=O)C2(Cc3ccccc3)CCCCC(=O)N2)cc1 (stereo not given),.,-2.9%,.,.,.,.
COc1cc2cc(CN(CCN3CCCC3)C(=O)Nc3ccc(F)cc3)c(=O)[nH]c2cc1OC,?,-10.0%,-1.6%,?,?,1.2%
COc1ccc2cc(C(=O)N3CCN(S(=O)(=O)c4ccccc4)CC3)c(C)nc2c1,.,-1.3%,.,.,.,.
C=CCN1C(=O)COc2ccc(NC(=O)c3cc(=O)c4cccc(C)c4o3)cc21,.,-29.1%,.,.,.,.
COc1ccc(/C=C/c2nc(C#N)c(NC3CCCCC3)o2)cc1OC,.,-11.8%,.,20.6µM*,20.6µM*,.
c1csc(C2=Nn3c(nnc3-c3ccncc3)SC2)c1,-75.4*,?,-0.2%,14.6µM*,14.6µM*,-14.5%
CC(C)(C)c1ccc(/C=N/NC(=O)Cc2ccc(Br)cc2)cc1,.,-5.8%,.,.,.,.
